Our source for the outcome and AC50 values is PubChem BioAssay (EPA / NIEHS).

The target in experiment [1] is Transcription factor E2F1 (Homo sapiens) (UniProt Q01094). Briefly: ATG_E2F_CIS: Attagene CIS-FACTORIAL HepG2 Assay for human E2F Transcription Factor 1 (AID 2282935). The following applies: HepG2 Attagene cis-reporter, E2F reporter RNA transcripts; actives raise or lower the signal. The method in brief:
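In this cis-factorial format, endogenous factor activity drives transfected reporters in HepG2; transcripts collected at 24 h are quantified by fluorescence after RT-PCR and capillary separation.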

Experiment [2] can be described thus: ATG_E_Box_CIS: Attagene CIS-FACTORIAL HepG2 Assay for human Enhancer Box (E-box) (AID 2282936). As to conditions: HepG2 E-box cis-reporter transcription, actives raise or lower the signal. The method in brief: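 Measured 24 h post-dosing in HepG2 cells transfected with multiple cis-regulated reporter units, signal being reporter mRNA induction detected by fluorescent RT-PCR with capillary electrophoresis; gain or loss fitted against DMSO.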

Experiment [3] in a line: ATG_M_61_CIS: Attagene CIS-FACTORIAL HepG2 Assay for M61 Transcription Factor (Internal Marker) (AID 2282937). As to conditions: HepG2 Attagene CIS-FACTORIAL M61 internal marker reporter; actives raise or lower the signal. Summed up:
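HepG2 cells transiently transfected with cis-element-driven multiple reporter transcription units, dosed for 24 h. Reporter mRNA measured by RT-PCR, 6-FAM primer-extension labelling, HpaI digestion and capillary electrophoresis; bidirectional fit versus DMSO baseline.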

Experiment [4] in a line: ATG_EGR_CIS: Attagene CIS-FACTORIAL HepG2 Assay for human Early Growth Response 1 (EGR1) (AID 2282938). As to conditions: HepG2 Attagene CIS-FACTORIAL EGR reporter mRNA; actives raise or lower the signal. Summed up: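 HepG2 cells transiently transfected with cis-promoter-driven multiplexed reporter transcription units; reporter mRNA measured 24 h after compound dosing by RT-PCR, 6-FAM primer extension, HpaI digestion and capillary electrophoresis. Bidirectional fit versus DMSO baseline.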

Experiment [5] in a line: ATG_M_19_CIS: Attagene CIS-FACTORIAL HepG2 Assay for M19 Transcription Factor (Internal Marker) (AID 2282939). As to conditions: HepG2 Attagene CIS-FACTORIAL M19 internal marker reporter; actives raise or lower the signal. The method in brief:
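Following a 24 h exposure, RNA from transfected HepG2 cells was reverse-transcribed, PCR-amplified with reporter-specific primers, end-labelled with 6-FAM and HpaI-digested before capillary separation. Values represent gain or loss versus DMSO.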

Experiment [6] is described as follows: ATG_ERE_CIS: Attagene CIS-FACTORIAL HepG2 Assay for Estrogen Response Element (ERE) (AID 2282940). As to conditions: HepG2 ERE cis-reporter, Attagene RNA transcript; actives raise or lower the signal. Summed up:
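HepG2, transient cis-reporter units, 24 h exposure. RNA isolated, oligo(dT) RT, reporter-specific PCR, FAM extension, HpaI cut, CE detection. Gain/loss-of-signal vs DMSO.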

Experiment [7] can be described thus: ATG_FoxO_CIS: Attagene CIS-FACTORIAL HepG2 Assay for human Forkhead box O (FoxO) (AID 2282943). As to conditions: HepG2 Attagene cis-reporter, FoxO element, mRNA; actives raise or lower the signal. Summed up:
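HepG2 cells transiently transfected with cis-promoter-driven multiple reporter transcription units; 24 h after chemical dosing, reporter mRNA quantified by RT-PCR, fluorescent primer extension, HpaI digestion and capillary electrophoresis. Bidirectional fitting versus DMSO baseline.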

A short description of experiment [8]: ATG_GATA_CIS: Attagene CIS-FACTORIAL HepG2 Assay for human GATA Binding Protein (AID 2282944). The following applies: HepG2 GATA cis-element reporter, Attagene multiplex mRNA; actives raise or lower the signal. Summed up:
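DMSO serves as negative control and baseline for bidirectional fitting of reporter mRNA changes. HepG2 cells bearing transiently transfected cis-promoter reporters were exposed 24 h; transcripts detected via RT-PCR and capillary electrophoresis.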

The nature of experiment [9]: ATG_Ets_CIS: Attagene CIS-FACTORIAL HepG2 Assay for human Erythroblast Transformation Specific (ETS) (AID 2282941). The following applies: HepG2 ETS cis-reporter transcription, actives raise or lower the signal. The method in brief:
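RT-PCR/capillary electrophoresis fluorescence read-out of reporter mRNA; HepG2 transient multi-reporter transfection; 24 h compound exposure; gain or loss of signal fitted bidirectionally relative to DMSO.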

Experiment [10] deals with Hepatocyte nuclear factor 3-beta (Homo sapiens) (UniProt Q9Y261). Briefly: ATG_FoxA2_CIS: Attagene CIS-FACTORIAL HepG2 Assay for human Forkhead box A2 (FOXA2) (AID 2282942). The following applies: HepG2 cis-reporter transcription factor activity, 24 h; actives raise or lower the signal. The method in brief: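 HepG2 cells transiently transfected with multiple cis-regulated reporter transcription units, dosed for 24 h. Reporter mRNA measured by RT-PCR, 6-FAM labelling, HpaI digestion and capillary electrophoresis; bidirectional fitting against DMSO baseline.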
Sequence of Hepatocyte nuclear factor 3-beta (Homo sapiens) (Q9Y261 whole entry, looked up): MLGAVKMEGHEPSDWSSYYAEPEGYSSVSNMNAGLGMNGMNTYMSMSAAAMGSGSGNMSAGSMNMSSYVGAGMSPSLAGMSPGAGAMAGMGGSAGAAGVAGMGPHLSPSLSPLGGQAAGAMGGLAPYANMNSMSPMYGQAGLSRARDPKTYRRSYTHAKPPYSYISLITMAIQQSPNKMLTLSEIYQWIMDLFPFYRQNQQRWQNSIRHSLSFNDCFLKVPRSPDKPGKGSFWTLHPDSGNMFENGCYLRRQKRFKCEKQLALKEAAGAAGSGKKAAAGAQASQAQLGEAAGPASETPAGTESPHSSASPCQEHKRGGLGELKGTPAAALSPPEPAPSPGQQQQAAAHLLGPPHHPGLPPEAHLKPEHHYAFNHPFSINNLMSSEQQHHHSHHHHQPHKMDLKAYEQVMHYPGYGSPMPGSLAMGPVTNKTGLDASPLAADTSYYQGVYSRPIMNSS

Active and inactive are the calls of the source. How the source made its calls: active means hit-call score of the fitted dose curve at least 0.9, where 1 is the maximum; inactive means score below 0.9.

Sequence of Transcription factor E2F1 (Homo sapiens) (Q01094 whole entry, looked up): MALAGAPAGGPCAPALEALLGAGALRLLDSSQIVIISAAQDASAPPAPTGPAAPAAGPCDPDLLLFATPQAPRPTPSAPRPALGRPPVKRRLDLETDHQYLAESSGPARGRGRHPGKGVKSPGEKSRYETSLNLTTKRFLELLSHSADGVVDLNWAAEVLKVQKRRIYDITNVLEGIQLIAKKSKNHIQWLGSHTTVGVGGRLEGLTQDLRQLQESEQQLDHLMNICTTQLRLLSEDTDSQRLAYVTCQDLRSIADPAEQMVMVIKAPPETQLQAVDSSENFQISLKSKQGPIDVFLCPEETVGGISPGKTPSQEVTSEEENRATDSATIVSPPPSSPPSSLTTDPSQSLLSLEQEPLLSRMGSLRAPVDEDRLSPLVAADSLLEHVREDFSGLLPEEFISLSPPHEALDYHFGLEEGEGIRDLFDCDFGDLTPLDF

With `CC(C)(O)C(=O)c1ccc(OCCO)cc1`, the result in [1], in [2], in [3], in experiment [4], in [5] and in experiment [6] was inactive. The call in [7] and in [8] was inactive.

Take `C=CC(=O)OCCCCCC`: the call in [1], in [2], in experiment [3], in experiment [4], in [5] and in experiment [9] was inactive. Moreover, the compound was classed as inactive in experiment [10], in [7] and in experiment [8].

Consider `ClCCOCCOCCCl`, for which the call in experiment [1], in experiment [2], in experiment [3], in experiment [4], in [6] and in [9] was inactive. Moreover, the compound was called inactive in [10] and in experiment [7].

Take `CC(C)C(=O)OCC=Cc1ccccc1`: the outcome in experiment [1], in [3], in experiment [4], in experiment [5], in experiment [6] and in experiment [9] was inactive. The result in experiment [10] and in experiment [7] was inactive.

Broadly, the AC50 is the midpoint of the concentration-response curve, whichever way the signal moves. As to `CCCCC/C=C\C=C\C(=O)OCC`, the compound was classed as inactive in [1], in experiment [2], in experiment [3], in experiment [6], in [9] and in experiment [7]. The compound was called inactive in experiment [8]. Further, the AC50 in [4] was 58.3 µM (active); in [10], 71.5 µM (active).

For `CC(CCO)CC(C)(C)C` (centres undefined), the compound was classed as inactive in [1], in experiment [2], in experiment [3], in experiment [4], in experiment [6] and in experiment [9]. The compound was classed as inactive in experiment [10] and in experiment [8].

Turning to `CC=CC(=O)C1=C(C)C=CCC1(C)C`, the outcome in experiment [1], in experiment [2], in experiment [3], in experiment [4], in experiment [6] and in experiment [9] was inactive. In addition, the result in experiment [10], in [7] and in experiment [8] was inactive.

On to `CC(C)(O)CCc1ccccc1`, for which the result in experiment [1], in experiment [2], in experiment [3], in experiment [4], in [6] and in [9] was inactive. Also, the compound was classed as inactive in experiment [10], in [7] and in experiment [8].

Regarding `c1ccc2c(c1)-c1ccc3ccc4cccc5cc-2c1c3c45`, the result in [1], in [2], in [3], in [4], in experiment [9] and in [7] was inactive. For the same compound, in [8], the compound was called inactive. In addition, the AC50 in experiment [6] was 0.374 µM (active); in [10], 0.381 µM (active).

In the case of `[Na+]`, the compound was called inactive in [1], in experiment [2], in experiment [3], in [4], in [6] and in [9]. For the same compound, the call in experiment [10], in [7] and in [8] was inactive.

Turning to `C/C=C(\C)C(=O)OC/C=C(\C)CCC=C(C)C`, the compound was called inactive in experiment [1], in experiment [2], in [3], in experiment [4], in experiment [9] and in [10]. The compound was called inactive in [7] and in experiment [8]. Besides, the AC50 in experiment [6] is 39 µM (active).

For `C=CC(O)CCCCC` (centres undefined), the compound was classed as inactive in experiment [1], in experiment [2], in [3], in experiment [5], in [9] and in experiment [8]. The AC50 in experiment [4] was 100 µM (active).

Consider `Cc1ccncc1`, for which the call in experiment [1], in experiment [2], in experiment [3], in experiment [4], in experiment [6] and in experiment [9] was inactive. Further, the compound was called inactive in [10], in [7] and in experiment [8].

For the compound `CCCCOC(=O)C(C)OC(=O)CCC` (centres undefined), the outcome in experiment [1], in [2], in experiment [3], in [4], in experiment [9] and in experiment [10] was inactive. The compound was classed as inactive in experiment [8].

As to `CCCCC1CCCCC(=O)O1` (centres undefined), the compound was called inactive in experiment [1], in experiment [2], in experiment [3], in experiment [4], in experiment [6] and in [9]. Besides, the compound was called inactive in experiment [10], in [7] and in experiment [8].

Take `C1=COCCC1`: the compound was classed as inactive in [1], in experiment [2], in experiment [3], in experiment [4], in experiment [6] and in [9]. Also, the compound was classed as inactive in [10] and in experiment [7].

As for `O=S(=O)(O)c1cc(S(=O)(=O)O)c2c(N=Nc3ccccc3)c(O)ccc2c1`, the outcome in [1], in experiment [2], in experiment [3], in experiment [4], in experiment [5] and in experiment [10] was inactive. The result in [7] and in experiment [8] was inactive.

Take `CC1=CCC(C(C)C)=CC1`: the call in [1], in [2], in experiment [3], in experiment [4], in experiment [6] and in experiment [10] was inactive. Moreover, the compound was classed as inactive in experiment [7] and in [8].

For `NC(=O)c1cnccn1`, the compound was called inactive in experiment [1], in [2], in experiment [3], in experiment [4], in experiment [5] and in [10]. Besides, the compound was classed as inactive in experiment [7] and in [8].
